This is an account of results in PubChem BioAssay (NCI).

Structures are written as SMILES. About 83,000 compounds went through this panel and 20% of them were active in at least one assay; those are over-represented in the sample as a whole.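 96-well plates, one dose, 48 hours. Percent growth reported; active if below 10.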 The source made the active and inactive calls.

The assay deals with HCC-2998 colon. In words: NCI-60 one-dose screen, 48 h (100 = growth as untreated, 0 = no growth, -100 = all killed). The settings on record: 10 µM unless noted.
For the molecule `c1csc(C2=NN3C(C2)c2ccccc2OC3c2ccncc2)c1` (stereo not given), the growth was 96.3% (inactive).

On to `CCCn1c(=O)[nH]c(N)c([C@H]2c3ccccc3Oc3[nH]c(=O)n(CCC)c(=O)c32)c1=O`, for which the growth was 104% (inactive).

With `COc1cccc(-c2nc3sccn3c2-c2ccnc(NCCCNS(=O)(=O)c3cccc(F)c3)c2)c1`, the growth is 64.7% (inactive).

In the case of `CCCCC/C(C=C(C#N)C#N)=C/c1ccccc1`, the growth was 88.3% (inactive).

Regarding `C=C(C)C1CC(O)C2(C)CCCC3C2C1CC(C)C3(C)CC/C(C)=C/C(O)C1CCC(=O)c2c(OC)cc(OC)cc21` (stereo not given), the growth is 76.9% (inactive).

Take `O=C1CC(=NCC(=O)n2c(-c3ccccc3)nc3ccccc32)NN1`: the growth was 109% (inactive).

Take `Clc1ccc2c(NCCCNc3nc(-n4ccnc4)nc4ccccc34)ccnc2c1`: the growth is 106% (inactive).

Regarding `CN(CCCCCl)P(=O)(OCc1ccc([N+](=O)[O-])o1)C(F)(F)c1ccc(CC(=O)NC[C@@H](O)/C=C\[C@@H](O)[C@H](CO)Cc2ccccc2)cc1` (stereo not given in full), the growth was 105% (inactive).

Turning to `O=C1Nc2c(ccc(Cl)c2Cl)/C1=C\c1ccc(C(F)(F)F)cc1`, the growth is 92.4% (inactive).

As for `O=C1CSC(=S)N1CCc1ccc(O)cc1`, the growth was 102% (inactive).
